This note sets out measurements from PubChem BioAssay (NCI).

About 79,000 compounds went through this panel and 15% of them were active in at least one assay; those are over-represented in the sample as a whole. Unmarked numbers belong to inactive results. Active and inactive are the calls of the source. Rule as the data show it: active = growth inhibition above about 70%; inactive = the rest.

Assay [1] is described as follows: NCI Yeast Anticancer Drug Screen. Data for the rad50 strain (AID 155).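 Also: 0% = growth of vehicle-only cultures of the same strain.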 The following applies: S. cerevisiae rad50 strain growth inhibition; at 50.0 µM; hits give high values. The essentials: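 Genetically altered yeast (DNA repair pathway); compound treatment; growth inhibition vs vehicle ctrl.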
Assay [2] is described as follows: NCI Yeast Anticancer Drug Screen. Data for the mec2-1 strain (AID 157). The settings on record: S. cerevisiae mec2-1 strain, at 50.0 µM, hits give high values. The essentials: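 Cells of the genetically defined mec2-1 yeast strain are incubated with test compound. Inhibition of growth is calculated against vehicle-treated controls.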
Assay [3] is described as follows: NCI Yeast Anticancer Drug Screen. Data for the sgs1 mgt1 strain (AID 161).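 Also: 0% = growth of cultures given vehicle only.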 The settings on record: S. cerevisiae sgs1 mgt1 strain, at 50.0 µM, hits give high values. In outline: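 Read-out: growth inhibition vs vehicle controls. Cells: mutant yeast strain deficient in DNA damage repair.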
Assay [4] can be described thus: NCI Yeast Anticancer Drug Screen. Data for the cln2 rad14 strain (AID 165).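 Also: 0% = growth equal to vehicle treated cultures.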 The following applies: S. cerevisiae cln2 rad14 strain, at 50.0 µM, hits give high values. The essentials: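 The screen exposed genetically defined yeast (cln2 rad14) to test compounds and scored growth inhibition relative to vehicle-treated controls.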
A short description of assay [5]: NCI Yeast Anticancer Drug Screen. Data for the bub3 strain (AID 167). The following applies: S. cerevisiae bub3 mutant strain, at 50.0 µM, hits give high values. The essentials:
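Yeast carrying a defined mutation is treated with each compound, and growth is compared with that of vehicle-exposed cells to give inhibition.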

Assay [6] is described as follows: NCI Yeast Anticancer Drug Screen. Data for the mlh1 rad18 strain (AID 175). The settings on record: S. cerevisiae mlh1 rad18 strain growth inhibition; at 50.0 µM; hits give high values. The essentials: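 Compound-treated yeast growth, normalised to vehicle controls. Strain bears defined DNA repair mutations.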

As for `CCCCNC(=O)NC/C(Br)=C/Br`, the growth inhibition in assay [1] is 1.75%; in assay [2], 5.15%; in assay [3], 1.4%; in assay [4], -3.75%; in assay [5], 1.85%; in assay [6], -5.2%.

`CC(CCC(=O)O)C1CCC2C3CCC4CCCCC4(C)C3CCC12C` (stereo unspecified): the growth inhibition in assay [1] was 8.4%; in assay [2], 41.9%; in assay [3], 43.3%; in assay [4], 17.3%; in assay [5], 51.2%; in assay [6] it was 49.5%.

Take `Cc1ccc(C(C)[N+](=O)[O-])cc1` (stereo unspecified): the growth inhibition in assay [1] was 13.2%; in assay [2] it was 18.1%; in assay [3] it was 18.4%; in assay [4], -13.7%; in assay [5], 0.45%; in assay [6], 18.2%.

As to `Cc1ccc(N=Nc2ccc(C)cc2NC(=O)Nc2cc([N+](=O)[O-])ccc2F)cc1`, the growth inhibition was 13.4% in assay [1]; -16.1% in assay [2]; -4.6% in assay [3]; -5.9% in assay [4]; -4.3% in assay [5]; -5.4% in assay [6].

For the compound `CNC(=S)Nc1ccccc1`, the growth inhibition in assay [1] is -21.3%; in assay [2], -33.8%; in assay [3], 3.55%; in assay [4], -8.15%; in assay [5] it was -5.35%; in assay [6] it was 18.8%.

In the case of `O=C1C=CC(=O)N1C(c1ccccc1)(c1ccccc1)c1ccccc1`, the growth inhibition in assay [1] is 99% (active); in assay [2], 99.7% (active); in assay [3] it was 99.5% (active); in assay [4], 99% (active); in assay [5], 99.5% (active); in assay [6], 99.5% (active).

For the compound `Cc1ccccc1NN`, the growth inhibition in assay [1] was 29.1%; in assay [2], 7.05%; in assay [3] it was -2.3%; in assay [4], -2.6%; in assay [5], 4%; in assay [6], 7.6%.

For `CCCCC/C(C)=C\C(=O)O`, the growth inhibition in assay [1] was 8.95%; in assay [2] it was 9.4%; in assay [3], 7.25%; in assay [4], -14.2%; in assay [5], -2.4%; in assay [6], 5.35%.

As to `COc1cccc2cc(-c3c[nH]c4ccccc34)c(=O)oc12`, the growth inhibition in assay [1] is 1%; in assay [2], 11.2%; in assay [3], 11.2%; in assay [4], 7%; in assay [5], 1.65%; in assay [6], 0.75%.

Take `O=c1oc2c(Cl)cc(Cl)cc2cc1-c1nc2ccccc2[nH]1`: the growth inhibition was 29.1% in assay [1]; 38.2% in assay [2]; 15.6% in assay [3]; 9.65% in assay [4]; 14.1% in assay [5]; 12.6% in assay [6].

For `C=CCc1ccc(O)c(OC)c1`, the growth inhibition in assay [1] was 36%; in assay [2] it was -3.25%; in assay [3] it was -10.4%; in assay [4], 9.7%; in assay [5], 26.4%; in assay [6], 25%.

With `O=C1CCC2c3ccccc3C(=O)C2C1` (stereo unspecified), the growth inhibition is 6.7% in assay [1]; 4.2% in assay [2]; -1.45% in assay [3]; -19.1% in assay [4]; -14.1% in assay [5]; 9.3% in assay [6].

With `CC1(C)OC(=O)N=C1c1ccc(Br)cc1`, the growth inhibition in assay [1] was 1.4%; in assay [2] it was -25.6%; in assay [3], -21.1%; in assay [4], 21.8%; in assay [5], -22%; in assay [6], 15.3%.

`CC(c1ccccc1)C1CC(=O)N(C)C1=O` (stereo unspecified): the growth inhibition in assay [1] was 7.85%; in assay [2], -15%; in assay [3], 0.45%; in assay [4], -19.9%; in assay [5], -23.8%; in assay [6] it was 2.35%.

On to `COc1cc2c(cc1OC)C(c1ccc([N+](=O)[O-])c(C)c1)=NCC2`, for which the growth inhibition in assay [1] was 28.1%; in assay [2] it was -15.7%; in assay [3] it was 39.5%; in assay [4], 15.3%; in assay [5], 19.4%; in assay [6] it was 0.25%.

Regarding `CN(C)C(=S)Oc1cc(Cl)c(Cl)cc1Cl`, the growth inhibition was 86.1% (active) in assay [1]; 95.6% (active) in assay [2]; 91.3% (active) in assay [3]; 81.8% (active) in assay [4]; 91.3% (active) in assay [5]; 96% (active) in assay [6].

On to `O=C(C/C(=C/c1ccccc1)[N+](=O)[O-])c1ccccc1`, for which the growth inhibition in assay [1] is 99.2% (active); in assay [2], 99.2% (active); in assay [3], 99.3% (active); in assay [4], 98.8% (active); in assay [5], 99% (active); in assay [6] it was 98.8% (active).

For `COc1ccccc1NC(=O)CC(C)=O`, the growth inhibition was 7% in assay [1]; -5.9% in assay [2]; 7.8% in assay [3]; -11.6% in assay [4]; -15.8% in assay [5]; -8.5% in assay [6].

As for `COc1cc(C(OC(C)=O)OC(C)=O)c(Cl)c(Cl)c1OC(C)=O`, the growth inhibition in assay [1] was 16.7%; in assay [2], -2.25%; in assay [3], 9.35%; in assay [4], -5.3%; in assay [5], 12.2%; in assay [6], 18.6%.

Consider `O=[N+]([O-])c1cccc2c(-c3nccc4c([N+](=O)[O-])cccc34)nccc12`, for which the growth inhibition in assay [1] is -16.9%; in assay [2], -1.35%; in assay [3] it was -19.4%; in assay [4] it was -21.8%; in assay [5], -16.2%; in assay [6], -19%.

With `COc1cc2oc(-c3ccc(O)cc3)cc(=O)c2c(OC)c1OC`, the growth inhibition in assay [1] was -4.35%; in assay [2] it was -5.95%; in assay [3] it was -2.35%; in assay [4], -26.7%; in assay [5] it was 17.9%; in assay [6], 12.3%.

In the case of `OC1COC(O)(CN2CCOCC2)C(O)C1O` (stereo unspecified), the growth inhibition was 14.2% in assay [1]; 5.95% in assay [2]; 10.6% in assay [3]; 4.75% in assay [4]; 18.1% in assay [5]; 7.6% in assay [6].

`CCCCCCCCCCCCCC(=O)OCC1OC(n2cc(F)c(=O)[nH]c2=O)C(N)C(OC(=O)CCCCCCCCCCCCC)C1O` (stereo unspecified): the growth inhibition is 27.4% in assay [1]; 7.4% in assay [2]; 22.5% in assay [3]; 35.3% in assay [4]; 11.6% in assay [5]; 24.1% in assay [6].

For `N#CCCCNc1ccccc1`, the growth inhibition was -19.1% in assay [1]; -15% in assay [2]; -28.4% in assay [3]; -4.9% in assay [4]; -8.6% in assay [5]; -20.6% in assay [6].

Turning to `CCOC(=O)CS(=O)(=O)CS(=O)(=O)CC(=O)OCC`, the growth inhibition in assay [1] is 10%; in assay [2] it was 8.35%; in assay [3], 7.85%; in assay [4], 5.55%; in assay [5], 9.95%; in assay [6], 7.25%.

`O=S(=O)(c1ccc(Cl)cc1)c1ccccc1C1=NCCN1`: the growth inhibition in assay [1] is -37.8%; in assay [2], -44.9%; in assay [3] it was -5.7%; in assay [4] it was 6.3%; in assay [5] it was -43.8%; in assay [6] it was -23.8%.

Regarding `CC(C)c1cc(CN(C)C)c(O)c(C(C)(C)C)c1`, the growth inhibition is -25.4% in assay [1]; 23.2% in assay [2]; -43.5% in assay [3]; -40% in assay [4]; -14.3% in assay [5]; -8.3% in assay [6].

Turning to `NC(CCCNCc1ccccc1)C(=O)O` (stereo unspecified), the growth inhibition in assay [1] is 31.9%; in assay [2], 6.85%; in assay [3] it was 1.65%; in assay [4] it was 12.3%; in assay [5], 36.9%; in assay [6], 16.3%.

As for `CCCCCCCCCC(O)CCCC(O)C(O)CCCCCCC(=O)O` (stereo unspecified), the growth inhibition in assay [1] was 13.1%; in assay [2], 15%; in assay [3], 22.7%; in assay [4] it was 17.5%; in assay [5], -3.05%; in assay [6], 37.6%.

For `CN(C)CC(Cc1ccccc1)c1ccccc1` (stereo unspecified), the growth inhibition is -19.9% in assay [1]; -10.9% in assay [2]; -18.6% in assay [3]; 7.6% in assay [4]; -5.4% in assay [5]; -17.6% in assay [6].

For `CC(=O)Oc1ccc(OC(C)=O)c(C(=O)O)c1`, the growth inhibition was 15.1% in assay [1]; -2.65% in assay [2]; 2.9% in assay [3]; -39.3% in assay [4]; -2.3% in assay [5]; 17.4% in assay [6].

Consider `C(=C(c1ccccc1)c1ccccc1)N1CCOCC1`, for which the growth inhibition was -2.3% in assay [1]; -5.5% in assay [2]; 4.7% in assay [3]; -52% in assay [4]; -20.1% in assay [5]; 1.2% in assay [6].

Consider `CC(C)CC/C(=N\NC(N)=O)C1CCOCC1`, for which the growth inhibition in assay [1] was -3.1%; in assay [2], 14.2%; in assay [3], 9.25%; in assay [4], -7.2%; in assay [5], -0.05%; in assay [6] it was -3.85%.

Take `Cc1cc2nnn(-c3ncccc3[N+](=O)[O-])c2cc1C`: the growth inhibition in assay [1] is 5%; in assay [2], 5.85%; in assay [3] it was -5.2%; in assay [4], 17.8%; in assay [5] it was 9.8%; in assay [6], 19.4%.

Turning to `COc1cccc(Oc2cccc[n+]2CC(C)=O)c1`, the growth inhibition in assay [1] was -57.5%; in assay [2] it was -10.3%; in assay [3], 3.75%; in assay [4], 8.4%; in assay [5], 0.3%; in assay [6] it was 1.15%.

In the case of `CCN(CC)CCC(CN(C)C)C(C)O` (stereo unspecified), the growth inhibition was -4.05% in assay [1]; 4.05% in assay [2]; 13.1% in assay [3]; -17.4% in assay [4]; -1.4% in assay [5]; 8.75% in assay [6].

For `NC(=O)O/N=C/c1ccc(Cl)cc1`, the growth inhibition in assay [1] is 2.8%; in assay [2], -16.8%; in assay [3] it was -13.1%; in assay [4], 10.3%; in assay [5] it was 17.1%; in assay [6], 9.8%.

For the compound `NC1=Nc2ccccc2Sc2nnc(-c3ccc(Cl)cc3)n21`, the growth inhibition in assay [1] is 1.75%; in assay [2] it was -3.25%; in assay [3], -11.8%; in assay [4], -3.3%; in assay [5], -15.2%; in assay [6], 4.6%.

Consider `CC(C)(C)C(N)=O`, for which the growth inhibition in assay [1] is 2.4%; in assay [2], -1.25%; in assay [3], 4.35%; in assay [4] it was -3.9%; in assay [5], -7.25%; in assay [6] it was -1.25%.

On to `CC1(CO)OC(n2cnc3c(N)ncnc32)C(O)C1O` (stereo unspecified), for which the growth inhibition in assay [1] is -25.8%; in assay [2], -30.8%; in assay [3], -52.6%; in assay [4], -8.25%; in assay [5], -14.7%; in assay [6], -29.2%.

Consider `CN(C)c1nc(S(C)(=O)=O)nc2nc(S(C)(=O)=O)[nH]c12`, for which the growth inhibition in assay [1] is 2.45%; in assay [2], -19.1%; in assay [3], -4%; in assay [4], -47%; in assay [5] it was 1.95%; in assay [6], -17.6%.
